# From PubChem BioAssay
# Mcl1 Bid PPI: Mcl-1/Bid interaction inhibition; inhibition, % at 21.7 µM; actives 0.97% (n = 220,000); AID 1021; TR-FRET Mcl-1/Bid-Dy647 peptide binding, 1536-well; Q07820;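 active = compounds that cut the binding signal by more than half at the single screening dose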;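 also: His-tagged Mcl-1 with europium anti-His antibody binding Bid BH3 peptide; 0% = Mcl-1 plus peptide wells and 100% = peptide-only wells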
# eIF4E 4G PPI: eIF4E/eIF4G interaction inhibition in translation initiation | inhibition, % at 21.7 µM | TR-FRET eIF4E-eIF4GI(517-606) binding, 2 h | actives 0.37% (n = 220,000);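 active = inhibition above about 30%, limit read from the data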;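 also: 0% = full FRET control wells and 100% = background wells lacking eIF4GI fragment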
# Mcl-1 Bim block: human Bim-Mcl-1 interaction inhibition | Q07820 | Bead-based flow cytometry, Bim peptide-Mcl-1 binding | inhibition, % at 10 µM | actives 0.1% (n = 190,000) | AID 1009; in the data active = inhibition above about 40%;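 also: 0% = no compound tracer wells and 100% = peptide blocker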
# Mcl1-Noxa inh: disrupts binding of human Mcl-1 to Noxa peptide; TR-FRET Mcl-1/Noxa peptide binding, 2 h; inhibition, % at 21.7 µM; actives 1.5% (n = 220,000);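 active = compounds that cut the protein-peptide binding signal by more than 50% relative to plate controls in a single-dose test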;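 also: His-tagged Mcl-1 with rhodamine Noxa BH3 peptide and terbium anti-His antibody; 0% = Mcl-1 plus Noxa peptide wells and 100% = peptide-only wells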
# 14-3-3 Bad PPI: disrupts binding of bovine 14-3-3 zeta to phospho-Bad peptide. P63103. TR-FRET 14-3-3zeta/Dy647-pBad peptide displacement, 1 h. inhibition, % at 21.7 µM. actives 0.71% (n = 220,000). AID 781;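 active = inhibition above about 70%, limit read from the data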;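 also: 0% = full 14-3-3 plus peptide FRET controls and 100% = background without 14-3-3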
# Hck Nef HTS: human Hck-Nef kinase inhibition. AID 463187. P08631. actives 0.68% (n = 220,000). Recombinant Hck-YEEI plus Nef, Z-Lyte FRET kinase assay. inhibition, % at 20 µM;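 active = Hck-Nef kinase inhibition above about 50%, limit read from the data; inactive = inhibition below that limit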;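 also: 0% = DMSO with Hck plus Nef and 100% = Hck alone without Nef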
# Target sequence (P08631 whole entry, looked up): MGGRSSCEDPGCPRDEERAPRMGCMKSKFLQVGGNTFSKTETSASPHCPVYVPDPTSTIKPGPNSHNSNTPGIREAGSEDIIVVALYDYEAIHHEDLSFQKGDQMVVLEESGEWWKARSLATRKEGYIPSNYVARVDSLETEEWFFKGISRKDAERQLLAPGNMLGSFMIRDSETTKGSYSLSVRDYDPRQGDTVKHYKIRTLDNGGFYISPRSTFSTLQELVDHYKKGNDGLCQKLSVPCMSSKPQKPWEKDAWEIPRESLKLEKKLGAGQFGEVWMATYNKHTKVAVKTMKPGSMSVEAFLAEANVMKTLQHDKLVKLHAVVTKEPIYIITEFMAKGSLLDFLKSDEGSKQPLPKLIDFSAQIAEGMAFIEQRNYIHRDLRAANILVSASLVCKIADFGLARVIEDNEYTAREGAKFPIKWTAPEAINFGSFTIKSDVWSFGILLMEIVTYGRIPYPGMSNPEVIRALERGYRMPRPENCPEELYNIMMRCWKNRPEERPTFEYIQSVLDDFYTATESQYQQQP
# * = called active by the depositor; / = no result given; [ ] = another dose, or the depositor's remark. Only some compounds are listed: those with a hit (about 3.5% of all), similar ones and a draw of the others.
SMILES,Mcl1 Bid PPI,eIF4E 4G PPI,Mcl-1 Bim block,Mcl1-Noxa inh,14-3-3 Bad PPI,Hck Nef HTS
O=C(c1ccccc1F)N1CCN(Cc2ccccc2F)CC1,59.4*,-3.4,-3.0,30.5,37.4,-17.5
O=C1CCCC(O)=C1N=Nc1cccc(C(=O)O)c1,-42.7,6.7,0.0,56.7*,47.5,28.5
CC(C)Oc1ccccc1OCCN(C)C,9.3,-0.8,-1.0,21.3,-0.7,2.8
Oc1ccc(N=C/C=C/c2cccc(Br)c2)cc1-c1nc2ccccc2s1,-69.2,10.9,-2.0,62.0*,6.3,14.3
CCCCn1c(NC(=O)c2ccco2)c(S(=O)(=O)c2ccc(C)cc2)c2nc3ccccc3nc21,0.6,4.8,0.0,38.1,6.5,48.8
Cc1nnc(SCC(=O)N2CCc3ccccc32)s1,1.1,-2.4,-2.0,-9.0,20.8,0.4
O=C1ON=C(c2ccccc2)/C1=C/c1ccc(-c2ccccc2[N+](=O)[O-])o1,-10.7,5.2,-8.0,67.2*,21.9,44.6
CC(=O)Oc1cccc2c1C(=O)c1c(OC(C)=O)cc(C(=O)O)cc1C2=O,21.8,6.2,0.0,21.4,40.5,-6.5
CSc1nsc(SCC(=O)N2CCc3ccccc32)n1,-22.0,37.8*,1.0,2.3,-5.5,-7.3
CC1=C(C(=O)OCCNC(=O)c2ccccc2O)C(c2ccccc2[N+](=O)[O-])C(C(=O)OCC2CCCO2)=C(C)N1 (stereo unspecified),-2.3,-0.5,0.0,32.4,10.0,2.9
Fc1ccc(CSc2ccc(-c3ccco3)nn2)cc1,61.0*,-0.3,-4.0,4.0,-5.3,2.5
Cc1ccc(OCC(=O)N/N=C2/SCC(=O)N2Cc2ccccc2)cc1,-17.0,4.7,-1.0,11.8,-10.5,0.6
COC(=O)c1sc(S(=O)(=O)Nc2ccc(C)c(C)c2)c(C(=O)OC)c1C,2.6,0.4,22.0,29.7,-1.6,1.2
Cn1ncc(S(=O)(=O)Cc2ccccc2)c(Cl)c1=O,-5.4,4.7,/,68.4*,22.7,-49.2
CC1(C)CC(=O)C(C=NCCN2CCN(C(=O)c3ccccc3)CC2)=C(O)C1,-19.9,5.2,0.0,13.4,3.4,-1.0
CCOc1ccccc1-n1nnnc1SCC(=O)NCc1ccco1,-38.0,2.0,1.0,9.8,0.7,28.2
Cc1ccc(-c2cc(C(=O)N3CCN(c4ncccn4)CC3)c3cc(Br)ccc3n2)o1,20.8,-3.8,4.0,79.0*,-6.1,17.3
O=C(O)CC1SC(N/N=C/c2ccc(Br)cc2)NC1=O (stereo unspecified),-16.4,-0.2,-2.0,11.7,-7.1,-4.5
Clc1cccc(Cl)c1CON/C=N/c1ncnc2sccc12,87.2*,-9.2,-3.0,2.1,6.8,1.5
Cc1ccc(N(CC(=O)NC(C)(C)C)C(=O)CS(=O)CC(=O)Nc2ccc(F)cc2)cc1 (stereo unspecified),-9.2,1.9,0.0,23.6,-6.5,17.1
Cc1ccc(N2CC(C(=O)Nc3ccc(N(C)C)cc3)CC2=O)cc1C (stereo unspecified),-62.4,5.9,0.0,75.2*,-1.9,1.5
O=C1CCC(=O)N1CN(C(=O)c1ccco1)c1ccc(Cl)c(Cl)c1,4.3,-6.5,-2.0,6.2,-5.2,-0.2
CCNc1ccc(C(=O)OC(C(=O)NC(N)=O)C(C)C)cc1[N+](=O)[O-] (stereo unspecified),-3.4,-1.5,-1.0,13.7,2.2,11.1
NS(=O)(=O)c1ccc(NS(=O)(=O)c2ccc(NC(=O)c3ccc(-c4ccccc4)cc3)cc2)cc1,54.1*,0.8,1.0,26.7,-4.8,8.5
O=C(N/N=C/c1c(O)ccc2ccccc12)c1ccc[n+](CCO)c1,-115.6,-3.4,0.0,-3.0,-6.5,27.4
SMILES,Mcl1 Bid PPI,eIF4E 4G PPI,Mcl-1 Bim block,Mcl1-Noxa inh,14-3-3 Bad PPI,Hck Nef HTS
CC(CO)(CO)NCc1ccc(-c2ccccc2)cc1,1.3,4.3,4.0,19.0,10.3,-1.0
CCN(CC)CCNC(=O)C(C)c1nn(CC)c(=O)c2ccccc12 (stereo unspecified),2.7,-1.8,1.0,22.0,4.5,9.0
Cc1ccc(C(=O)Nc2nc(-c3ccccn3)cs2)o1,-90.3,0.9,/,-2.9,-16.0,17.6
O=C(CSc1nnnn1-c1ccc(F)cc1)c1ccc(O)c(O)c1,-14.9,2.9,-1.0,56.9*,-1.7,2.6
COc1ccc(N2CCN(c3ncnc4c3[nH]c3ccccc34)CC2)cc1,-25.0,4.9,0.0,33.7,-7.7,0.6
CCOC(=O)C1=C(c2ccccc2)NC(N)=NC1c1ccc(OCc2ccc(Cl)cc2)c(OC)c1 (stereo unspecified),6.1,37.1*,/,18.2,93.6*,-30.8
O=C(N/N=C(\CC(=O)c1cccs1)C(F)(F)F)c1ccncc1,65.5*,2.3,/,40.4,31.2,-0.6
Cc1c(NC(=S)NC(NC(=O)C(C)C)C(Cl)(Cl)Cl)c(=O)n(-c2ccccc2)n1C (stereo unspecified),95.8*,-2.9,-3.0,2.5,6.9,-0.4
c1ccc2c(Nc3ccc4c(c3)OCCO4)c3c(nc2c1)CCCC3,-77.1,3.1,0.0,21.8,-0.7,-19.0
COc1cccc(/C=N/NC(=O)CN(CCc2ccccc2)S(=O)(=O)c2ccc(NC(C)=O)cc2)c1,1.3,0.7,0.0,21.6,-2.6,-0.3
CC(C)(C)OC(=O)C(Cl)(C(=O)OC(C)(C)C)c1ccc2nnnn2n1,-4.6,-1.5,-4.0,7.9,-4.6,16.7
CCCCN(CC)CCNc1c(N2CCN(C(=O)OCC)CC2)c(=O)c1=O,-47.7,6.1,-2.0,75.2*,-8.4,0.5
OC(CNCC(c1ccco1)N1CCCCC1)c1ccccc1 (stereo unspecified),63.0*,-2.6,1.0,20.7,57.5,1.3
COc1cc(OC)c(-c2nn3c(-c4ccco4)nnc3s2)cc1OC,-8.0,6.5,4.0,64.4*,-6.5,6.2
COc1ccc(NC(=O)NCCCN2CCC(Cc3ccccc3)CC2)cc1,-9.3,-10.0,/,51.7*,-2.8,12.1
CCOC(=O)c1cnc(/N=C/N(C)C)s1,-6.7,1.6,4.0,-4.3,96.9*,17.9
Cc1cc(NC(=O)/C=C/c2ccccc2Cl)n(-c2nc3ccccc3[nH]2)n1,66.1*,2.0,0.0,-18.6,24.5,7.2
S=C(Nc1ccccn1)NC1CCCCC1,-58.5,94.3*,/,-7.2,-1.9,-2.7
CCc1ccc(S(=O)(=O)c2ccc(-n3nc(C)cc3N)cc2)cc1,-27.8,-4.1,2.0,2.3,-11.2,27.2
COc1cccc(-c2nc(NCCN3CCOCC3)c3ccccc3n2)c1O,-78.2,2.5,14.0,51.3*,-16.4,1.2
COc1ccc(-c2noc(CCC(=O)NCCCN3CCC(Cc4ccccc4)CC3)n2)cc1,-10.4,-7.0,-5.0,7.3,0.8,-0.8
Nc1ccccc1-c1nc2ccccc2s1,-13.2,10.2,0.0,10.2,72.8*,37.5
